BoNT-A LC inh2 = inhibitors of Botulinum neurotoxin A light chain protease; inhibition, % at 10 µM; AID 588499; 360,000 tested, 0.17% active; multiplex microsphere protease substrate cleavage, flow cytometry
Anthrax LF inh2 = inhibitors of Bacillus anthracis lethal factor protease | P15917 | AID 588501 | 360,000 tested, 0.12% active | inhibition, % at 10 µM | multiplex microsphere protease cleavage assay, LF
Autofluor counter = counter-screen for toxin protease inhibitors: compound fluorescence. fluorescence intensity (test concentration not listed). 360,000 tested, 3.1% active. compound autofluorescence counterscreen, microsphere flow cytometry; active compounds read high; in the data active means fluorescence intensity above about 16000; inconclusive means no clear call, values can overlap the other calls
BoNT-F LC inh = BoNT F light chain protease inhibition | inhibition, % at 10 µM | Multiplex microsphere protease cleavage assay, flow cytometry | 360,000 tested, 0.22% active; in the data active means inhibition above about 35%, passing the limit was not always enough; inconclusive means no clear call, values can overlap the other calls
MazF activator = increases E. coli MazEF RNase cleavage of RNA; P0AE70; FAM/BHQ RNA-DNA oligo cleavage fluorescence, 5 h; activation, % at 20 µM; 350,000 tested, 0.32% active; AID 504720; in the data active means activation above about 50%
PriA SSB inh = K. pneumoniae PriA-SSBct interaction inhibition. AlphaScreen SSBct-PriA binding, biotinylated peptide. 430,000 tested, 0.6% active. AID 1272365. inhibition, % at 33 µM; in the data active means inhibition mostly above about 37%, no sharp cut-off; inactive means mostly below about 20%
Each line names hits and unclear results; the compound was inactive in the other large screens. The list is not random: actives were taken first. Their share in the collection is about 3.3%. Unless noted, no stated cut-off is given here; in the data, active means inhibition above about 30%; inconclusive means no clear call, values can overlap the other calls; inactive means below that.

Cc1cccc(C)c1NC(=O)CSc1nnc(CCCCCNC(=O)OC(C)(C)C)o1	Autofluor counter 16539
CSc1nnc([C@@H](N)Cc2c[nH]c3ccccc23)o1	none
O=C(NCC1CCN(c2nc3ccccc3o2)CC1)c1nc2ccccc2s1	none (no result: BoNT-A LC inh2, Anthrax LF inh2, Autofluor counter, BoNT-F LC inh, MazF activator)
Cc1ccc(-c2ccc(N3CCN(S(=O)(=O)CCc4ccccc4)CC3)nn2)cc1C	none (no result: BoNT-A LC inh2, Anthrax LF inh2, Autofluor counter, BoNT-F LC inh, MazF activator)
O=C1CCc2cc(NS(=O)(=O)Cc3ccc(Cl)cc3)ccc2N1	none (no result: BoNT-A LC inh2, Anthrax LF inh2, Autofluor counter, BoNT-F LC inh, MazF activator)
COC(=O)Cc1cc(=O)[nH]c(N=C(N)Nc2ccccc2)n1	none (no result: BoNT-A LC inh2, Anthrax LF inh2, Autofluor counter, BoNT-F LC inh, MazF activator)
Cc1ccc(S(=O)(=O)NCCC(=O)NCc2ccccc2)cc1	Autofluor counter 21858
NC(=NOC(=O)CSc1ccccc1)c1ccc([N+](=O)[O-])cc1	none (no result: BoNT-A LC inh2, Anthrax LF inh2, Autofluor counter, BoNT-F LC inh, MazF activator)
CCOC(=O)CSc1nnc(CNC(=O)c2ccc(S(=O)(=O)N3CCOCC3)cc2)n1C	none
COCC(C)NC(=O)c1ccc2nc(-c3ccccc3)c(-c3ccccc3)nc2c1 (configuration not stated)	BoNT-F LC inh inconclusive
Cc1oc2c(c1C(=O)c1ccc(Cl)cc1)C(=O)C(=O)c1ccccc1-2	BoNT-A LC inh2 30
Cc1ccc(NC(=O)C(Cc2ccccc2)NC(=O)c2ccco2)cc1 (configuration not stated)	BoNT-A LC inh2 inconclusive, Autofluor counter 23460
Cc1cc(C)c(C#N)c(SCc2ccccc2)n1	none
O=c1c2scc(-c3cccc(F)c3)c2ncn1Cc1ccccc1Cl	none (no result: BoNT-A LC inh2, Anthrax LF inh2, Autofluor counter, BoNT-F LC inh, MazF activator)
Cc1cc(NC(=O)C(=O)NCCCN2CCCC2=O)no1	none (no result: BoNT-A LC inh2, Anthrax LF inh2, Autofluor counter, BoNT-F LC inh, MazF activator)
Cc1ccc(Cn2c(SCC(=O)Nc3ncn[nH]3)nc3ccccc3c2=O)cc1	PriA SSB inh 90 (no result: BoNT-A LC inh2, Anthrax LF inh2, Autofluor counter, BoNT-F LC inh, MazF activator)
COc1ccc(OC)c(-c2cc(C(=O)Nc3cc(C)n(Cc4ccc(Cl)cc4)n3)no2)c1	Autofluor counter 23480
CN(C)S(=O)(=O)c1cccc(NC(=O)CSc2cccc3cccnc23)c1	PriA SSB inh 65
Oc1c(Br)cc(Br)cc1C=Nc1ccc(-c2ccccc2)cc1	none (no result: BoNT-A LC inh2, Anthrax LF inh2, Autofluor counter, BoNT-F LC inh, MazF activator)
O=S(=O)(Nc1ccc2c(c1)OCO2)c1ccccc1	BoNT-A LC inh2 inconclusive, Autofluor counter 23731
CN=c1scc(-c2cc(OC)ccc2OC)n1N=Cc1c(C)[nH]c2ccccc12	PriA SSB inh 45.1 (no result: BoNT-A LC inh2, Anthrax LF inh2, Autofluor counter, BoNT-F LC inh, MazF activator)
CCc1ccccc1NC(=O)N1CCN(c2cc(C)ncn2)CC1	none (no result: BoNT-A LC inh2, Anthrax LF inh2, Autofluor counter, BoNT-F LC inh, MazF activator)
CC1Cc2ccccc2N1CC(=O)Nc1ccc2c(c1)OCO2 (configuration not stated)	Autofluor counter 20865
O=C(CCC1CCCCC1)NNC(=O)NC12CC3CC(CC(C3)C1)C2	BoNT-A LC inh2 inconclusive, Autofluor counter 23967
COc1ccc(NC(=O)CSc2nnc(-c3ccccn3)n2N)cc1	BoNT-A LC inh2 33.7, BoNT-F LC inh 35.1, PriA SSB inh 58.7
CCCOc1ccc(CSc2nc3ccccc3[nH]2)cc1	BoNT-A LC inh2 inconclusive, Autofluor counter 22003
Cc1ccc(C)c(NC(=O)CSc2nnc([C@@H](N)Cc3ccccc3)o2)c1	Autofluor counter 24097
O=C1c2ccccc2C(=O)c2c1ccc(C(=O)N1CCCCC1)c2NCCO	none
O=C(Oc1ccccc1C(=O)N1CCOCC1)c1ccc(F)cc1	BoNT-F LC inh inconclusive
O=S(=O)(c1ccc(F)c(Cl)c1)N1CCN(C(c2ccccc2)c2ccccc2)CC1	none (no result: BoNT-A LC inh2, Anthrax LF inh2, Autofluor counter, BoNT-F LC inh, MazF activator)
Cc1cc(C)cc(N(C(=O)Cc2cccs2)C(C(=O)NC2CCCCC2)c2ccccn2)c1 (configuration not stated)	BoNT-A LC inh2 inconclusive, Autofluor counter 23274
Cc1cccc(C)c1-n1c(C)cc(/C=N/NC(=O)c2ccncc2)c1C	Autofluor counter 22105 (no result: PriA SSB inh)
Cc1ccc(N2CC(C(=O)Nc3nnc(C(C)C)s3)CC2=O)cc1 (configuration not stated)	Autofluor counter 22336
CCOC(=O)C1CCCN(C(=O)Cc2c(F)cccc2Cl)C1 (configuration not stated)	none
Cc1ccc(N=c2c([N+](=O)[O-])nn(-c3ccccc3)n2O)c(C)c1	Autofluor counter 17460
COc1ccc(N2CCN(C(=O)CSc3nnc4c(C)cc5cc(C)ccc5n34)CC2)cc1	Autofluor counter 23987
CCOc1ccccc1NC(=O)Nc1cccc(C(C)=O)c1	Autofluor counter 23270
COC(=O)C1=C(C)N(C)C(=S)NC1c1c(OCc2ccccc2)ccc2ccccc12 (configuration not stated)	none (no result: BoNT-A LC inh2, Anthrax LF inh2, Autofluor counter, BoNT-F LC inh, MazF activator)
CCN(CC(=O)Nc1c(F)cccc1F)C(=O)C1Cc2ccccc2CN1S(=O)(=O)CC (configuration not stated)	Autofluor counter 16229
COCc1c(C2=NNC(=Cc3ccccc3)O2)nnn1-c1cccc(C(F)(F)F)c1	none (no result: BoNT-A LC inh2, Anthrax LF inh2, Autofluor counter, BoNT-F LC inh, MazF activator)
O=C(NCCCS(=O)(=O)N1CCN(c2ccccn2)CC1)c1ccncc1	none (no result: BoNT-A LC inh2, Anthrax LF inh2, Autofluor counter, BoNT-F LC inh, MazF activator)
COc1ccc(C(CCN2CCCCC2)c2c(OC)cc(OC)c3c(-c4ccccc4)cc(=O)oc23)cc1 (configuration not stated)	none
O=[N+]([O-])c1cc(S(=O)(=O)C(F)(F)F)ccc1N1CCN(c2ccccc2)CC1	PriA SSB inh 47.1

Source: PubChem
